Data reported in PubChem BioAssay AID504332 (National Center for Advancing Translational Sciences (NCATS), 2011).
The campaign covered roughly 350,000 compounds. About 31,000 (8.9%) were called active. Where a call stands in place of a potency, no number is given. Not shown: some 15% with an inconclusive outcome. This is one part of a sample in which actives are shown more often than they occur. Unmarked numbers belong to inactive results. Calls follow the shape of the dose curve; as a rule, active = well fitted inhibition curve with a large enough effect; inconclusive = small, poorly fitted or top-dose-only effect; inactive = no such curve, though single readings can be large or run the other way.

The molecules below were run against Histone-lysine N-methyltransferase EHMT2 (Homo sapiens) (UniProt Q96KQ7) (assay: qHTS Assay for Inhibitors of Histone Lysine Methyltransferase G9a). Settings: G9a H3K9 monomethylation, AlphaScreen, 2 h; series mostly up to 59 µM.
Histone-lysine N-methyltransferase EHMT2 (Homo sapiens), sequence (Q96KQ7 913-1193 limits assumed): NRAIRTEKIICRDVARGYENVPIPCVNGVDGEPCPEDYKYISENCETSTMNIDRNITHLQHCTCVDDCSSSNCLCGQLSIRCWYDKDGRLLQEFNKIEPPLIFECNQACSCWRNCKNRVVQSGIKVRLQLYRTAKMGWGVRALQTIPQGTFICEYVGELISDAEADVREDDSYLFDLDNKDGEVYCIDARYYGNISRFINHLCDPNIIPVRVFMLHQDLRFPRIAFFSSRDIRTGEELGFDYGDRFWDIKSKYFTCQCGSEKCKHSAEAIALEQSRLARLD
Method in brief: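 Quantitative HTS format: methyltransferase activity on a biotin-tagged H3K9 peptide is measured by AlphaScreen, using a rabbit anti-monomethyl-H3K9 antibody with streptavidin donor and anti-IgG acceptor beads. Final levels are 20 nM enzyme, 500 nM peptide, 20 uM SAM; 2 h RT.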
Also: nearly all actives have a fitted effect of over 75% in size.
Potency is read from the fitted curve at half-maximal effect.

Q: Cc1c(CC(=O)N2CCN(C(=O)C3COc4ccccc4O3)CC2)c(=O)oc2c(O)c(O)ccc12 (configuration not stated) was tested. Which Potency did it give?
A: 12.6 µM (active)

Q: How did the Potency turn out when O=C(O)c1ccccc1C(=O)NC1=NN(c2ccccc2)CC1 was run?
A: 39.8 µM (active)

Q: Which activity, negative = inhibition does the source give for CC(Oc1ccc(Br)cc1)C(=O)NC1CCCCCC1 (configuration not stated) here?
A: 35.3% [at 12.7 µM]

Q: How did the Potency turn out when O=C(NCCS(=O)(=O)NCc1ccc(Cl)cc1)c1ccccc1 was run?
A: inactive

Q: With COc1cccc(NC(=S)NCCCN2CCOCC2)c1 as the molecule, how does the Potency read?
A: inactive

Q: For CCOC(=O)c1c(NC(=S)NC(=O)/C=C/c2cccs2)sc(C)c1C, which Potency is on record?
A: inactive

Q: How did the Potency turn out when Cc1cc(C(F)F)nn1CC(=O)NC1CCCCCC1 was run?
A: 79.4 µM (active)

Q: Which Potency does the source give for Cc1cccc(C)c1OCC(=O)NC(Cc1c[nH]c2ccccc12)C(=O)O (configuration not stated) here?
A: inactive

Q: With O=S(=O)(NCCc1ccccn1)c1cc(Cl)cc(Cl)c1O as the molecule, how does the activity, negative = inhibition read?
A: 22.1% [at 2.33 µM]

Q: Which activity, negative = inhibition does the source give for CC12CCC(=O)N1C(C(=O)NCCN1C(=O)S/C(=C\c3ccccc3F)C1=O)CS2 (configuration not stated) here?
A: -5.94% [at 12.7 µM]

Q: For Cc1cc(/C=C2\SC(=Nc3ccc(N4CCOCC4)cc3)N(C)C2=O)c(C)n1-c1cccnc1, which Potency is on record?
A: 70.8 µM (active)

Q: Which Potency does the source give for COc1ccc(NC(=O)C(C)N2c3cccc4cccc(c34)S2(=O)=O)c(OC)c1 (configuration not stated) here?
A: inactive

Q: Which Potency does the source give for Cc1cccc(CSc2nc3ccncc3n2CC(=O)N(C)C2CCCCC2)c1 here?
A: inactive

Q: For CCCN(C(=O)Cn1ncc2c([nH]c3ccc(C)cc32)c1=O)c1ccccc1C, which Potency is on record?
A: inactive

Q: For O=C(NCC(c1ccc2c(c1)OCO2)N1CCN(c2ccccc2)CC1)C(=O)Nc1ccccc1F (configuration not stated), which Potency is on record?
A: inactive

Q: With COc1ccccc1C(=O)NCCC(=O)N(C)Cc1cccnc1 as the molecule, how does the Potency read?
A: inactive

Q: For c1ccc(CSc2nnc(-c3ccco3)c(-c3ccco3)n2)cc1, which Potency is on record?
A: 6.31 µM (active)

Q: Which activity, negative = inhibition does the source give for COc1ccc(NC(=O)Cn2c(-c3ccc(OC)cc3)cn(-c3ccc(C)cc3)c2=O)cc1 here?
A: -31.1% [at 12.7 µM]

Q: With O=C(COC(=O)CCc1ccc(S(=O)(=O)N2CCOCC2)cc1)Nc1cccc(Cl)c1 as the molecule, how does the activity, negative = inhibition read?
A: 3.71% [at 102 µM]

Q: Which Potency does the source give for COc1cccc(CNC(=O)C2CCC(CNS(=O)(=O)c3cccs3)CC2)c1 (configuration not stated) here?
A: inactive

Q: Which Potency does the source give for COCCNC(=O)c1ccc2c(c1)N(Cc1cccc(Cl)c1)C(=O)c1ccccc1S2(=O)=O here?
A: inactive

Q: For Cc1ccc(-n2nnnc2CNC(=O)c2ccccc2C)cc1C, which Potency is on record?
A: inactive

Q: CCCc1ccc(-c2csc(NC(=O)Cc3cccs3)n2)cc1 was tested. Which Potency did it give?
A: inactive

Q: With O=S(=O)(Nc1ccc2nc(-c3ccco3)[nH]c2c1)c1ccccc1 as the molecule, how does the Potency read?
A: 31.6 µM (active)

Q: With COc1ccccc1CNC(=O)C(Cc1ccccc1)NS(=O)(=O)c1ccc2c(c1)oc(=O)n2C (configuration not stated) as the molecule, how does the Potency read?
A: inactive

Q: For CCOc1ccc(S(=O)(=O)c2cn(Cc3ccccc3)c3ccc(OCC)cc3c2=O)cc1, which Potency is on record?
A: inactive

Q: How did the activity, negative = inhibition turn out when O=C(c1ccncc1)N1CCN(c2ccc3ccccc3n2)CC1 was run?
A: 25% [at 12.7 µM]

Q: O=[N+]([O-])c1cccc(/C([O-])=C(/C(=S)Nc2ccccc2F)[n+]2ccccc2)c1 was tested. Which Potency did it give?
A: 28.2 µM (active)

Q: Which Potency does the source give for COc1ccc(-c2noc(CSc3nc(C)cc(=O)[nH]3)n2)cc1OC here?
A: inactive

Q: O=C(CSc1ccc(-c2ccco2)nn1)Nc1cccc(F)c1 was tested. Which Potency did it give?
A: 15.8 µM (active)

Q: Which activity, negative = inhibition does the source give for COc1cccc(N2CC(NS(=O)(=O)c3ccc(Cl)cc3)CC2=O)c1 (configuration not stated) here?
A: -30.1% [at 102 µM]

Q: For COc1ccc(NC(=O)CCN2CCCC2)c(OC)c1, which Potency is on record?
A: inactive

Q: How did the Potency turn out when CC(=O)NC12CC3CC(C1)CC(C(=O)N1CCN(C(=O)c4ccco4)CC1)(C3)C2 was run?
A: inactive

Q: For CCCOc1ccc(-c2c(C(=O)N/N=C/c3ccco3)nnn2-c2nonc2N)cc1, which Potency is on record?
A: inactive

Q: How did the Potency turn out when Cc1ccccc1C(=O)NC(=S)NC1CC1 was run?
A: inactive

Q: With CC(C)c1ccc(C2C(C#N)=C(N)Oc3c2oc(CO)cc3=O)cc1 (configuration not stated) as the molecule, how does the Potency read?
A: inactive

Q: How did the Potency turn out when COC(=O)c1ccc(CSc2ccc3nnc(-c4ccccc4)n3n2)o1 was run?
A: inactive

Q: For COc1ccc(OC)c(NC(=O)CCN2CCC(C)CC2)c1, which Potency is on record?
A: inactive

Q: With CC1CCN(C(=S)c2cccc([N+](=O)[O-])c2)CC1 as the molecule, how does the Potency read?
A: 35.5 µM (active)

Q: For CCC(=O)N1c2ccc(S(=O)(=O)NCc3ccco3)cc2CC1C (configuration not stated), which Potency is on record?
A: inactive

Q: For Cc1cc(C)nc(NC(=O)c2cccc([N+](=O)[O-])c2)c1, which Potency is on record?
A: inactive

Q: O=C(C1COc2ccccc2O1)N(Cc1cccnc1)c1nc2c(F)cc(F)cc2s1 (configuration not stated) was tested. Which Potency did it give?
A: inactive

Q: With CCOc1ccc(S(=O)(=O)Nc2ccc(OC)nc2)cc1 as the molecule, how does the Potency read?
A: inactive

Q: For COc1ccc(Cc2nnc(NC(=O)Cc3cccs3)s2)cc1, which Potency is on record?
A: 39.8 µM (active)

Q: O=C(CN1CCN(Cc2ccccc2)CC1)NC(c1ccccc1)c1ccccc1 was tested. Which Potency did it give?
A: inactive

Q: CCCc1cc(C(=O)Nc2ccc(Cl)cn2)cs1 was tested. Which activity, negative = inhibition did it give?
A: 164% [at 102 µM]

Q: Cc1cc(NC(=O)COc2ccccc2C#N)no1 was tested. Which Potency did it give?
A: inactive

Q: With Cc1ccccc1CN1C[C@@H]2C[C@@H](c3cn(C)nc3-c3ccccc3)N3CCC[C@@]23C1=O as the molecule, how does the Potency read?
A: 10 µM (active)

Q: C/C(=N\Nc1ncc(Cl)cc1Cl)c1cccs1 was tested. Which Potency did it give?
A: inactive

Q: CC(C)(C)c1ccc(C(=O)NCCn2c(N)c(C#N)c3nc4ccccc4nc32)cc1 was tested. Which Potency did it give?
A: inactive

Q: Cc1cc(C)cc(NC(=O)CSc2nc(=O)n(CCN3CCOCC3)c3c2CCC3)c1 was tested. Which Potency did it give?
A: inactive

Q: Cc1ccc(C(=O)COC(=O)C(Cc2c[nH]c3ccccc23)NC(=O)c2ccc(Br)cc2)cc1 (configuration not stated) was tested. Which Potency did it give?
A: inactive

Q: Which Potency does the source give for Cc1ccc(S(=O)(=O)N2CCN(C(=O)Cc3sc(C)nc3-c3ccc(F)cc3)CC2)c(C)c1 here?
A: inactive

Q: For CCOC(=O)N1CCN(C(=O)C2CCN(Cc3ccc(OC)cc3OC)CC2)CC1, which Potency is on record?
A: 7.94 µM (active)

Q: With Cc1ccc(CN2CCN(c3ncccn3)CC2)c(C)c1 as the molecule, how does the Potency read?
A: 10 µM (active)

Q: How did the Potency turn out when O=C(NCCc1ccc(C(F)(F)F)cc1)c1ccc2c(c1)OCO2 was run?
A: inactive

Q: How did the Potency turn out when O=C(Nc1cc(C(F)(F)F)ccc1Cl)c1cc2nc(-c3ccc4c(c3)OCO4)cc(C(F)(F)F)n2n1 was run?
A: inactive
